In the supplement of paper PMC9177965:
Values joined by “and” are separate entries in the source; they are usually repeats but may differ in a detail not shown here. Equal values may be shown once.

These compounds were tested on HT29 RNF43 G659fs (RNF43 659mut, CRISPR-edited) (assay: cell viability activity relative to DMSO (negative = inhibition); higher = more viable cells (less growth inhibition)). Details: 5 µM; 96 h.
Experimental: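 Broad Repurposing Library primary screen at a single dose of 5 uM. HT29 sg-Ctrl and HT29 RNF43 G659fs CRISPR-edited isogenic cells were seeded at 2500 cells/well in 384-well plates in duplicate and treated for 96 h. Viability was read by CellTiter-Glo and reported as % activity relative to DMSO, with MG132 as the positive control (negative = growth inhibition).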

SMILES | cell viability activity
C=C(C)[C@H]1Cc2c(ccc3c2O[C@@H]2COc4cc(OC)c(OC)cc4[C@@H]2C3=O)O1 | -61.5%
C/C1=C/C[C@@H](/C(C)=C/c2csc(C)n2)OC(=O)C[C@H](O)C(C)(C)C(=O)[C@H](C)[C@@H](O)[C@@H](C)CCC1 | -63.7%
CCNC(=O)C[C@@H]1N=C(c2ccc(Cl)cc2)c2cc(OC)ccc2-n2c(C)nnc21 | -56.9%
O=[N+]([O-])C=Cc1ccc2c(c1)OCO2 | -25.8%
NC(=O)c1cn([C@@H]2O[C@H](CO)[C@@H](O)[C@H]2O)c2ncnc(N)c12 | -95.1%
COc1ccc(CCN2CCC(Nc3nc4ccccc4n3Cc3ccc(F)cc3)CC2)cc1 | -23.2%
C/C(=C\c1csc(C)n1)[C@@H]1C[C@@H]2O[C@@H]2CCC[C@H](C)[C@H](O)[C@@H](C)C(=O)C(C)(C)[C@@H](O)CC(=O)O1 | -69%
COc1cccc2c1C(=O)c1c(O)c3c(c(O)c1C2=O)C[C@@](O)(C(=O)CO)C[C@@H]3O[C@H]1C[C@H](N2CCO[C@H](OC)C2)[C@H](O)[C@H](C)O1 | -96.6%
C[C@@H]1O[C@@H](O[C@H]2C[C@@H](O)[C@]3(CO)[C@H]4[C@H](O)C[C@]5(C)[C@@H](C6=CC(=O)OC6)CC[C@]5(O)[C@@H]4CC[C@]3(O)C2)[C@H](O)[C@H](O)[C@H]1O | -90.4% and -90%
CCCCCCCCCCCCCCCC[n+]1ccccc1 | -92.7%
Oc1cc(Cl)ccc1Oc1ccc(Cl)cc1Cl | -89.3%
C/C=C(\C)C(=O)N[C@@H](c1ccccc1)[C@@H](O)C(=O)O[C@H]1C[C@@]2(O)[C@@H](OC(=O)c3ccccc3)[C@@H]3[C@]4(OC(C)=O)CO[C@@H]4C[C@H](O)[C@@]3(C)C(=O)[C@H](OC(C)=O)C(=C1C)C2(C)C | -68.1%
C[C@@H]1CC[C@@]2(OC1)O[C@H]1C[C@H]3[C@@H]4CC=C5C[C@@H](O[C@@H]6O[C@H](CO)[C@@H](O[C@@H]7O[C@@H](C)[C@H](O)[C@@H](O)[C@H]7O)[C@H](O)[C@H]6O[C@@H]6O[C@@H](C)[C@H](O)[C@@H](O)[C@H]6O)CC[C@]5(C)[C@H]4CC[C@]3(C)[C@H]1[C@@H]2C | -25.8%
COc1cc2cc(c1Cl)N(C)C(=O)C[C@H](OC(=O)C(C)C)[C@]1(C)O[C@@H]1[C@H](C)[C@@H]1C[C@@](O)(NC(=O)O1)[C@H](OC)/C=C/C=C(\C)C2 | -66.8%
Cc1sc2c(c1C)C(c1ccc(Cl)cc1)=N[C@@H](CC(=O)Nc1ccc(O)cc1)c1nnc(C)n1-2 | -56.2%
C[C@@]1(CO)[C@H](O)CC[C@@]2(C)[C@H]1CC[C@H]1C[C@@H]3C[C@@]12CC[C@]3(O)CO | -31.8%
CC[C@H]1CN2CCc3cc(OC)c(OC)cc3[C@@H]2C[C@@H]1C[C@H]1NCCc2cc(OC)c(OC)cc21 | -93.8% and -97.5%
N#CC(C#N)=NNc1cccc(Cl)c1 | -83.3%
O=Cc1cn(Cc2ccc(Cl)cc2)c2ccccc12 | -38.7%
C[C@@H]1O[C@@H](O[C@@H]2C=C3CC[C@@H]4[C@H](CC[C@]5(C)[C@@H](c6ccc(=O)oc6)CC[C@]45O)[C@@]3(C)CC2)[C@H](O)[C@H](O)[C@H]1O | -81.8%

SMILES | cell viability activity
O=C(C[C@H]1NCCC[C@@H]1O)Cn1cnc2cc(Br)c(Cl)cc2c1=O | -91.6%
N#Cc1cn([C@@H]2O[C@H](CO)[C@@H](O)[C@H]2O)c2ncnc(N)c12 | -94.2%
C[C@]12CC[C@H](O)C[C@H]1CC[C@@H]1[C@@H]2CC[C@]2(C)[C@@H](C3=CC(=O)OC3)CC[C@]12O | -87.2%
CC[C@@H](C(=O)[C@@H](C)[C@@H](O)[C@H](C)[C@@H]1O[C@@H]([C@@H](CC)C(=O)O)CC[C@@H]1C)[C@H]1O[C@]2(C=C[C@@H](O)[C@]3(CC[C@@](C)([C@H]4CC[C@](O)(CC)[C@H](C)O4)O3)O2)[C@H](C)C[C@@H]1C | -79.3%
C[C@]12O[C@H](C[C@]1(O)CO)n1c3ccccc3c3c4c(c5c6ccccc6n2c5c31)CNC4=O | -88.5%
COc1cc([C@@H]2c3cc4c(cc3[C@H](O)[C@H]3COC(=O)[C@H]23)OCO4)cc(OC)c1OC | -59.9%
CN1CCN(c2cccc3[nH]c(=O)oc23)CC1 | -64.6%
CC1CC(C)C(=O)C(C(O)CC2CC(=O)NC(=O)C2)C1 (stereo not given) | -82.5%
CC(C)(C)c1cc(C=C(C#N)C#N)cc(C(C)(C)C)c1O | -79.1%
CC(C)[C@]12O[C@H]1[C@@H]1O[C@]13[C@]1(O[C@H]1C[C@H]1C4=C(CC[C@@]13C)C(=O)OC4)[C@@H]2O | -90.2% and -88.7%
CN(C)C(=S)SSC(=S)N(C)C | -72.8%
c1ccc2c(c1)[I+]c1ccccc1-2 | -61.9%
COc1ccc(C[C@H]2NC[C@H](O)[C@H]2OC(C)=O)cc1 | -91.2%
Cn1c(COP(=O)(NCCBr)NCCBr)cnc1[N+](=O)[O-] | -53.2%
C[C@H]1CCC/C=C/[C@@H]2C[C@H](O)C[C@H]2[C@H](O)/C=C/C(=O)O1 | -99.3% and -97.5%
C=C1[C@@H](C)[C@H]2[C@H](Cc3ccccc3)NC(=O)[C@]23OC(=O)/C=C/[C@H](O)CCC[C@@H](C)C/C=C/[C@H]3[C@@H]1O | -28.2%
C[C@]12CC[C@H]3[C@@H](CC[C@]4(O)C[C@@H](O)CC[C@]34C=O)[C@@]1(O)CC[C@@H]2C1=CC(=O)OC1 | -81.8%
CC[C@@H]1/C=C/C=C/C[C@H](C)[C@H](O)[C@](C)(O)C(=O)[C@H](C)[C@@H](O)[C@H](C)C(=O)[C@H](C)[C@@H](O)[C@H](C)/C=C/C(=O)O[C@H]2[C@@H](C)[C@@H](CC1)O[C@@]1(CC[C@@H](C)[C@@H](C[C@H](C)O)O1)[C@@H]2C | -38.4%
COC(=O)NC(=S)Nc1ccccc1NC(=S)NC(=O)OC | -31.4%
CC[C@@]1(O)C(=O)OCc2c1cc1n(c2=O)Cc2cc3ccccc3nc2-1 | -94%
